Laboratory results from PubChem BioAssay (NCI).
The panel holds about 79,000 compounds, 15% with a hit somewhere; the sample as a whole holds those more often. No stated cut-off is given here; in the data, active means growth inhibition above about 70%; inactive means the rest.

Key:
[1] = NCI Yeast Anticancer Drug Screen. Data for the rad50 strain (AID 155);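 further: 0% = growth of vehicle-only cultures of the same strain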; details: S. cerevisiae rad50 strain growth inhibition; at 50.0 µM; stronger effect = higher value
How it was run: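 Cells are treated with compound, grown, and their growth is then scored against vehicle-only cultures of the same repair-deficient yeast strain.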

[2] = NCI Yeast Anticancer Drug Screen. Data for the mec2-1 strain (AID 157); details: S. cerevisiae mec2-1 strain, at 50.0 µM, stronger effect = higher value
How it was run: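 Using mec2-1 yeast: add compound, measure growth, express inhibition versus vehicle-treated cultures.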

[3] = NCI Yeast Anticancer Drug Screen. Data for the sgs1 mgt1 strain (AID 161);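 further: 0% = growth of cultures given vehicle only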; details: S. cerevisiae sgs1 mgt1 strain, at 50.0 µM, stronger effect = higher value
How it was run: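 Compounds are added to genetically altered yeast, and growth is compared with cultures given vehicle alone to give percent inhibition.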

[4] = NCI Yeast Anticancer Drug Screen. Data for the cln2 rad14 strain (AID 165);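 further: 0% = growth equal to vehicle treated cultures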; details: S. cerevisiae cln2 rad14 strain, at 50.0 µM, stronger effect = higher value
How it was run: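 Yeast strain cln2 rad14, bearing defects in cell cycle control and DNA repair, serves as the test system; values reflect growth inhibition compared with vehicle.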

[5] = NCI Yeast Anticancer Drug Screen. Data for the bub3 strain (AID 167); details: S. cerevisiae bub3 mutant strain, at 50.0 µM, stronger effect = higher value
How it was run: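 Part of a panel of yeast mutants defective in DNA damage repair or cell cycle regulation. Each strain is grown with compound, and inhibition is calculated relative to solvent-treated cultures.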

[6] = NCI Yeast Anticancer Drug Screen. Data for the mlh1 rad18 strain (AID 175); details: S. cerevisiae mlh1 rad18 strain growth inhibition; at 50.0 µM; stronger effect = higher value
How it was run: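 Steps: expose repair-defective yeast to compound; measure growth; express inhibition against vehicle-treated controls.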

Measured: growth inhibition

Cc1ccc2c(=O)cc(-c3cccc(F)c3)[nH]c2n1
inactive: [1] -4.9% | [2] -0.9% | [3] -11% | [4] 23.9% | [5] -6.25% | [6] -16.4%

O=c1ccc2ccc(-c3cnc(O)[nH]c3=O)oc-2c1
inactive: [1] 25.6% | [2] 2.05% | [3] 5.35% | [4] 1.4% | [5] 2.25% | [6] 10.3%

Cc1ccccc1S(=O)(=O)OC1NS(=O)(=O)c2ccccc21 (centres undefined)
inactive: [1] 15.8% | [2] -1% | [3] -36.9% | [4] -15.6% | [5] -23.3% | [6] 2.9%

Cc1nc2ccc(N)cc2oc1=O
inactive: [1] 6.55% | [2] 15.1% | [3] 15.2% | [4] -28.9% | [5] 0.8% | [6] 9.35%

CC(NS(=O)(=O)c1cccc(C(=O)O)c1)c1ccccc1 (centres undefined)
inactive: [1] 10.3% | [2] -14.5% | [3] 0.3% | [4] -38.4% | [5] 3.25% | [6] -0.05%

CCN(CC)CCCNc1[nH]ncc2c(C)c3nc4ccccc4c3cc12
inactive: [1] 14.1% | [2] -10.2% | [3] 14.7% | [4] 10.1% | [5] 9.4% | [6] -4.05%

ON=C1CCCCC1
inactive: [1] 37.9% | [2] 7.45% | [3] -1.45% | [4] -27.9% | [5] -3.15% | [6] 25.1%

COc1cccc2c1CCC1=CC(=O)CCC12C (centres undefined)
inactive: [1] 22.1% | [2] 5.5% | [3] 17.9% | [4] 28.8% | [5] 16.9% | [6] -0.65%

CCC(=C(C#N)C#N)c1cc(OC)c(OC)c(OC)c1
inactive: [1] -43% | [2] -31.8% | [3] -24.2% | [4] -16.2% | [5] -26.5% | [6] -13.8%

Clc1cccc(-c2nnc(-c3nn(-c4ccccc4)c4nc5ccccc5nc34)o2)c1
inactive: [1] -16.4% | [2] -31.3% | [3] -47.2% | [4] 6.1% | [5] -17.1% | [6] -10.8%

Cc1ccc(S(=O)(=O)OCCNc2ccc([N+](=O)[O-])cc2[N+](=O)[O-])cc1
inactive: [1] 2% | [2] 6.8% | [3] 6.45% | [4] 11.8% | [5] 2.9% | [6] 7.85%

O=S(=O)(N/C(=C(\NS(=O)(=O)c1ccccc1)c1ccccc1)c1ccccc1)c1ccccc1
inactive: [1] 63.7% | [2] 6.15% | [3] 39% | [4] 18.3% | [5] 60.9% | [6] 61.2%

CC(=O)C1=C(O)C2(O)C(=O)c3c(c(C)c4ccc(C)c(O)c4c3O)CC2C(N)C1=O (centres undefined)
inactive: [1] 9.85% | [2] 38.1% | [3] 14.2% | [4] 11.7% | [5] 19% | [6] 4%

Nc1cnc(N)nc1
inactive: [1] -8.4% | [2] -18.8% | [3] -21.6% | [4] -24.4% | [5] 11.8% | [6] -17.2%

COc1cc2c(cc1OC)C1(CCCl)C3CC4C(=CCOC5CC(=O)N2C1C54)CN3C(=O)Cc1ccccc1 (centres undefined)
inactive: [1] 40.2% | [2] 4.95% | [3] 16.4% | [4] 11.2% | [5] 5.9% | [6] 23.6%

O=c1[nH]cccc1O
inactive: [1] 5.2% | [2] 5.5% | [3] -17% | [4] 10.4% | [5] -8.8% | [6] 7.25%

C[Si](C)(C)CSCCO
inactive: [1] -13.7% | [2] -6.45% | [3] -20.8% | [4] -16.1% | [5] -14.7% | [6] -1.6%

Cn1c(=O)c2[nH]c(SC3CCCCC3)nc2n(C)c1=O
inactive: [1] 19.2% | [2] 11.4% | [3] 18.6% | [4] 11.3% | [5] 35.8% | [6] 8.9%

Cc1nc(=S)c2cnn(-c3ccccc3)c2[nH]1
inactive: [1] -15.4% | [2] -21.2% | [3] -3.9% | [4] -57.2% | [5] -27.1% | [6] -0.6%

CC(=O)/C(=C\c1ccc(C(F)(F)F)cc1)C(=O)CCN(C)C
inactive: [1] 43.4% | [2] 0.05% | [3] 51.6% | [4] 19.6% | [5] 3.25% | [6] 25.7%

OCCCCC(c1ccc(O)cc1)c1ccc(O)cc1
inactive: [1] 17% | [2] -52.3% | [3] 8.8% | [4] 25.1% | [5] -18.9% | [6] -14.7%

CC(O)CCC(C)O (centres undefined)
inactive: [1] -19.1% | [2] -24.2% | [3] -4.5% | [4] -4.95% | [5] 1.85% | [6] 10.2%

C[C@@H](C1CC[C@H]2[C@@H]3[C@@H]4O[C@@H]4[C@@]4(O)CC=CC(=O)[C@]4(C)[C@H]3C[C@H](O)[C@]12C)[C@H]1C[C@]2(C)O[C@]2(C)C(=O)O1 (some centres undefined)
inactive: [1] 1.35% | [2] -3.25% | [3] -2.9% | [4] 29.5% | [5] 2.65% | [6] -48.6%

CC1SCCNC1=O (centres undefined)
inactive: [1] -2.1% | [2] -1.5% | [3] -0.1% | [4] 7.3% | [5] 4% | [6] -16.9%

CC(=O)OCC1(C)NC(=O)c2ccccc2O1 (centres undefined)
inactive: [1] 8.2% | [2] 20.2% | [3] 6.9% | [4] 8.15% | [5] 9.7% | [6] 22.4%

CC(O)(c1cccc(OCc2ccccc2)c1)c1ccccn1 (centres undefined)
inactive: [1] 12.3% | [2] 0.05% | [3] 5.7% | [4] -11.4% | [5] -6.15% | [6] -7.8%

Cc1[nH]c2ccccc2c1C(CC(=O)O)c1ccccc1 (centres undefined)
inactive: [1] 13.6% | [2] -1.4% | [3] -12.8% | [4] -4.85% | [5] -4.55% | [6] -4.4%

COc1ccc(/C=C(\C)C=C(C#N)C#N)cc1
inactive: [1] 45.5% | [2] 39.8% | [3] 52% | [4] 38% | [5] 45.1% | [6] 59.7%

O=[N+]([O-])c1ccc(N/N=C/CCCCl)c([N+](=O)[O-])c1
inactive: [1] 6.6% | [2] -17.3% | [3] 13.2% | [4] 12.4% | [5] 11.1% | [6] 9.05%

O=C1c2ccccc2C2(O)Nc3c(ccc4ccccc34)C12O (centres undefined)
inactive: [1] 2% | [2] -3.3% | [3] 10.6% | [4] -3.8% | [5] -16.9% | [6] 15.4%

Cc1cc2c(c(C(=O)NCC(=O)N[C@@H](C)C(=O)OCc3ccccc3)c1)Oc1c(cc(C)cc1C(=O)NCC(=O)N[C@@H](C)C(=O)OCc1ccccc1)S2
inactive: [1] 26.4% | [2] 16.8% | [3] 23.8% | [4] 33% | [5] 19.6% | [6] 33.2%

NC(=O)C1(C(N)=O)CC1
inactive: [1] 11.4% | [2] 4.55% | [3] -14.5% | [4] -0.05% | [5] -3.75% | [6] 5.1%

O=C1NC(=O)C(c2ccc(Cl)cc2)(c2cccc(Cl)c2)N1 (centres undefined)
inactive: [1] 11.1% | [2] -16.5% | [3] 18.3% | [4] -11.8% | [5] 5.9% | [6] -5.9%

O=c1cccc(O)[nH]1
inactive: [1] -14.8% | [2] -17.6% | [3] -15.1% | [4] -0.15% | [5] -15.7% | [6] -8.85%

COC(=O)c1cccc2ccc3cccc(C=O)c3c12
inactive: [1] -29.4% | [2] 6.6% | [3] -5.9% | [4] -30.8% | [5] 12.2% | [6] -14.5%

Cc1ccc2c(CC(=O)O)cc(=O)oc2c1
inactive: [1] 7.35% | [2] -6.35% | [3] -7.95% | [4] 0.9% | [5] -0.3% | [6] -9.35%

O=C(N/N=C\c1ccc(Cl)cc1Cl)c1ccc(F)cc1
inactive: [1] -10.5% | [2] -10.8% | [3] -7.75% | [4] 0.3% | [5] -1.15% | [6] -4.1%

O=C1NC2NC(=O)NC2N1 (centres undefined)
inactive: [1] 6.6% | [2] -27.1% | [3] -3% | [4] -9.6% | [5] -2.05% | [6] 10.2%

O=Nc1c(-c2ccccc2)nnc(-c2ccccc2)c1N=O
inactive: [1] -24.9% | [2] 6.95% | [3] -0.3% | [4] -54.8% | [5] 34.7% | [6] -6.2%
